These results are taken from the supplement of paper PMC6555819.

This assay has as its system VDR:RXRa (NR concentration 270 nM, RXRa partner concentration 90 nM). The assay is described as follows: PBM binding z-score (relative to random genomic background probes); higher = stronger binding; sequences stand for … in GC…GCGATTGACAGCGTAGAATGAAGG
As for the experimental part:
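Protein-binding microarray (Agilent 4x180K custom design, double-stranded 60-nt probes: 5' GC cap, 34-nt variable region, 24-nt constant primer region; full probe sequence given). Purified or IVT nuclear receptor:RXRα heterodimers (3:1 NR:RXRα, mostly 270:90 nM) or homodimers were incubated for 1 h in PBS with 2% milk and no ligand, then detected with Alexa488 antibodies. Fluorescence from o1-orientation probes (~5 replicates averaged) was converted to z-scores against 500 random hg19 background probes. Variable regions are seed direct-repeat (DR0–DR5) sites, all their single-nucleotide variants and half-site ablations.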
In turn, TAGCATAGGTCATTGGGCCAGTATAGTACGCATC registered a PBM binding z-score of 3.27. TTACCAAGGTGAGCTGGGGTCGTTGATCCAACTC came in with a PBM binding z-score of 4.15. With CCAGAAAGGTGAGAAGGTAACTCAGCCTCGATTA, the PBM binding z-score turned out to be 0.43. Sequence TAGACTAGGTCATTGGGCCAGTATAGTACGCATC yielded a PBM binding z-score of 1.93. As for GCTTGTAGATCAACGTTAAGAAAGACTAAGCTAA, the PBM binding z-score was -0.456. Take CCTGCGAGGTCAATGGTCAGCTAAAGCAGCTCGC: the PBM binding z-score worked out at 4.73. As to AGAATGAGGTTATTAAGATCAGGGACTTGCGGTC, the PBM binding z-score was 2.47. The sequence ATATGTAGGTTATCGGTTCATTCAGTTTGCGCAT registered a PBM binding z-score of 3.97. As to TCTTTTAGTTGATTAGGGCAACCGAAACAGCGGA, the PBM binding z-score was found to be 0.986. Consider TCTTGTAGATCAAAGGTTAAGAAGGCCGAAGCCT, for which the PBM binding z-score is 2.65.

As to ACAGACAGGTGAGTGAAGGTAATTCAGCTGGACG, the PBM binding z-score is -0.394. To TCGGGTAGGTTACCAATGGGGCATTCAGCTTTCT belongs 0.639; to GCAGACAGGTGAAACACAGGTAACTCAGGGTGGC, -0.244. Regarding ATCTCTAGGTAAAGAGAGTTCAGTGAATGCAAAT, the PBM binding z-score was determined as 3.33.

ATATGTAGATTATCGGGTCATTCAGTTTGCGCAT registered a PBM binding z-score of 4.87. The sequence TAGCCTAGGTCATTCATGGGCCAGTATAGAAAGC displayed a PBM binding z-score of 2.16. Regarding TAGCCTAGGTAATGCGGGCCAGTATAGTGTCGGC, the PBM binding z-score was -0.839. As for ACCGACAGGTGATGAAGGTAACTCAGGCTATCAT, the PBM binding z-score was -0.148. To ATATGTAGGATACATCCGGGTCATTCAGGCTATG belongs 3.21; to CGTCAAAGTTCAAGGTAACGTGACAGAAAGCAGC, 3.71; to GCTCGGAGGACAAGGTCAGAGCCTTGTCCGTAGA, 1.43. In the case of AGCATGAGGTTACCAAAGATCAGGGAAACGCTTG, the PBM binding z-score was 1.28. Turning to CTTAGCAGGCCAGGGTCACTCAAGCATTTCGCTT, the PBM binding z-score came out at 2.67. To ACACGGAGGACAAAGGTCAGAGCTACGCCAGTGA belongs 3.46; to CCTAGCAGGTCAGGGTCACTCAAGCATTTCGCTT, 4.13. For the sequence CGAACCAGGTCATCCAGGACAGTGAATACATTGA, the PBM binding z-score was determined as 5.42. In turn, ATACCCAGGTGATCGTGAGGTCGTTGATACTAAC came in with a PBM binding z-score of 2.51. In the case of GCTTATAGGTAATACAAGGTGAAAGTCCGATTGT it was 0.401; in that of GCTTGTAGATCAAGGTGAAGAAAGACTAAGCTAA, -0.394; in that of ATATTTAGGTTAGCTGGGGTCATTCAGACTAGGC, 6.03.

CCTTACGGGTCACTCCAGTTTATAGCATCGGAGT returned a PBM binding z-score of 5.1. TGTCAAAGTTCAAAGGTAGCGTAAGTATCCACAC yielded a PBM binding z-score of 4.76. Sequence ATCTCTAGGTAAAGTTCAATGAAAGATCGATAGA registered a PBM binding z-score of 2.5. To ATCGAAAGGTTGACGAGGTGAGTATACACCGTTT belongs 2.71; to GCATATAAGTAATACAAGGTGAAAGTCCGATTGT, 0.0691.

TAGCGTAGGTCAGATCGGGCCAGTATACGCTATA showed a PBM binding z-score of 0.856.

On to GCTAGTTGGTCAGTAAAAGGGCACACACCGGTCG, for which the PBM binding z-score came out at 0.0154. As to TCTTGTAGATCAAAAGAGGTTAAGAAAGTGCGCT, the PBM binding z-score worked out at 1.72. To AGAACGAGGGCACGCTGATTTGATAGCAGAGTAG belongs 0.858; to AGAATGTGGTTATACGTAGATCAGGGAAGAAAGT, 0.0519.
